In PubChem BioAssay AID588463 (National Center for Advancing Translational Sciences (NCATS), 2011):
Screen size: about 1,200 compounds; about 15 (1%) were called active. About 7% were inconclusive and are not listed. Calls follow the shape of the dose curve; as a rule, active = well fitted activation curve with a large enough effect; inconclusive = small, poorly fitted or top-dose-only effect; inactive = flat fitted curve, though single readings scatter. Many of the other results were omitted from the sample, so actives are more common in it than they were.

Molecular target: Beta-2 adrenergic receptor (Homo sapiens) (UniProt P07550)
Test: qHTS assay of beta-arrestin-biased ligands of beta2-adrenergic receptor: Hit Validation;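 as to activation: plate controls were DMSO for no effect and maximal isoproterenol or metaproterenol response for full effect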
Conditions: cell-based beta-arrestin recruitment to beta2AR; Potency: activation; series mostly up to 46.1 µM; activation: at the top concentration
Text: The concept of biased agonism is an emerging concept of molecular pharmacology which proposes that seven transmembrane receptors (7TMRs) or G protein-coupled receptors (GPCRs), exist in multiple signaling conformations and complexes and that ligands (either agonists or antagonists) can induce signaling biased responses for distinct signal transduction cascades.
Furthermore, accumulating evidence over the last decade has drawn attention to a novel function of beta-arrestins as signal transducers that scaffold various signaling molecules upon activation of 7TMRs. […] This beta-arrestin-biased signaling presumably leads to distinct physiological outcomes from those by G protein activation.
Additionally, the active receptor conformations which […] on this beta-arrestin signaling are likely different from those activating G protein signaling
The goal of this screening project will be to discover and optimize novel beta-arrestin-biased ligands for beta2-AR signaling. A luminescent cell-based assay for beta2-AR-mediated agonism, known as the Tango assay, has been validated in which ligand binding of a recombinant beta2-AR and subsequent recruitment of a recombinant beta-arrestin lead to the release of the transcriptional activator tTA, which upregulates transcription of a tTA-responsive luciferase gene.
NIH Molecular Libraries Probe Production Network [MLPCN]
NIH Chemical Genomics Center [NCGC]
PI: Bryan Roth (UNC) and Bob Lefkowitz (Duke)
NCGC Assay Protocol Summary:
Tango cells were dispensed into white, solid, tissue-culture-treated 1536-well plates at 1500 cells/well in DMEM, containing 1% fetal bovine serum (FBS). Then, 23 nL of compounds or DMSO were delivered to each well using a pin tool. Plates were incubated at 37 degrees C, 5% CO2 for 18 hr. Then 2.5 uL luminescent substrate mix (in-house prepared: 150 mM Tris-Cl, pH 7.6, 3 mM MgCl2, 1% Triton X-100, 5 mM DTT, 0.5 mM CoA, 0.15 mM ATP, 0.44 mM D-luciferin, final concentrations) was added to each well. Plates were then incubated for 15 minutes at room temperature, and subsequently measured on a ViewLux plate reader for luminescent signal using a clear filter with a 10 second exposure and 2x binning. The %Activity was determined from the corrected luminescence values.
Concentration-response curves were fitted to the signals arising from the resulting luminescence. The concentration-effect curves were then classified based on curve quality (r2), response magnitude and degree of measured activity, and compounds were subsequently categorized based on their curve class.
Keywords: biased agonism, beta2-AR, beta-arrestin, GPCR, 7TMR, Tango, luminescence, MLSMR, MLPCN, NIH Roadmap, qHTS, NCGC
Potency is read from the fitted curve at half-maximal effect.

Chain of Beta-2 adrenergic receptor (Homo sapiens) (P07550 whole entry, looked up): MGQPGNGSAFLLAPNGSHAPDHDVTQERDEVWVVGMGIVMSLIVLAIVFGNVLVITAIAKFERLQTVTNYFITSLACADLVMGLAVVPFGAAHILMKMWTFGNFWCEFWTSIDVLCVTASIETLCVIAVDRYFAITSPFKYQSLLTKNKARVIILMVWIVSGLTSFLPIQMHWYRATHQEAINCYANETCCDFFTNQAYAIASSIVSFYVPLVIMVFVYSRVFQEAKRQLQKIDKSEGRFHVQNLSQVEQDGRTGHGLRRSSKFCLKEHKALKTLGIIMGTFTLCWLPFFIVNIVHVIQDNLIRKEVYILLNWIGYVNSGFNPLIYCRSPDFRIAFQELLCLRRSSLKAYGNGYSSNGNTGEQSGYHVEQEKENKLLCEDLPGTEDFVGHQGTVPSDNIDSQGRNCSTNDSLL

Structure (SMILES) | activation | Potency
O=C(N/N=C/C(Br)=C\c1ccccc1)c1n[nH]c2c1CCC2 | 0.218% (inactive) | –
C/C(=N\NC(=S)NC(C)C)c1ccccc1 | -3.07% (inactive) | –
CN1CCN(C(c2cccnc2)c2ccc3cccnc3c2O)CC1 (stereo not given) | -0.879% (inactive) | –
Cc1ccc(-n2c(SCC(=O)NCc3ccco3)nc3c(sc4ccccc43)c2=O)cc1 | – | 13 µM (active)
COc1ccccc1CN1C[C@@H]2C[C@@H](c3ccc4nsnc4c3)N3CCC[C@@]23C1=O | -1.58% (inactive) | –
O=C(O)c1ccc(C2Nc3ccccc3C(=O)N2Cc2ccccc2)cc1 (stereo not given) | -0.733% (inactive) | –
CCOC(=O)C1CCN(C(=O)Nc2c(-c3ccccc3)noc2C)CC1 | -2.17% (inactive) | –
CCCCn1c(Cc2ccccc2)n[nH]c1=S | -2.41% (inactive) | –
O=C(c1cccs1)N1N=C(c2ccccc2)CC1c1ccc(O)cc1 (stereo not given) | 6.49% (inactive) | –
CCCCOc1ccc(C(O)(CCC)CCN2CCOCC2)cc1 (stereo not given) | -1.83% (inactive) | –
O=C(Oc1c(CN2CCOCC2)cc(Cl)c2cccnc12)c1ccccc1Br | 7.38% (inactive) | –
CCC(=O)N1CCC2(CC1)Oc1ccc(Cl)cc1C(=O)C21CC(c2ccccc2)=NO1 (stereo not given) | – | 20.6 µM (active)
Cc1ccc(C2=NOC(C)(c3nnc(-c4ccc(F)cc4)o3)C2)cc1 (stereo not given) | -4.53% (inactive) | –
COc1ccc(OC)c(NC(=O)Cn2c(CCC(=O)O)ccc2-c2ccccc2)c1 | -1.92% (inactive) | –
Cc1ccc(C2C3=C(CC(C)(C)CC3=O)NC3=C2C(=O)c2ccccc23)cc1 (stereo not given) | 0.4% (inactive) | –
CCOC(=O)/C(C#N)=C/Nc1ccsc1C(=O)OC | -3.19% (inactive) | –
O=c1[nH]c2c(cnn2-c2ccc(Cl)cc2)c(=O)n1-c1cccc(Cl)c1 | -4.33% (inactive) | –
O=C(N/N=C/C(Br)=C/c1ccccc1)c1cnccn1 | 3.91% (inactive) | –
COc1ccc(/C=C(\C#N)C(=O)OCC(=O)NCc2ccccc2)cc1 | -4.17% (inactive) | –
CC(c1ccccc1)n1c(-c2ccc(C(C)(C)C)cc2)n[nH]c1=S (stereo not given) | -2.9% (inactive) | –
CCCC(=O)NC(c1ccc(OC)cc1)c1ccc2cccnc2c1O (stereo not given) | – | 4.11 µM (active)
CC(=O)N1CCN(CC(=O)c2ccc(Br)cc2)CC1 | -1.68% (inactive) | –
Cc1ccc(C2(C)NC(=O)N(CC(=O)c3ccc4c(c3)OCCO4)C2=O)cc1 (stereo not given) | 4.6% (inactive) | –
FC(F)(F)c1nc2ccccc2nc1N/N=C\c1ccccc1 | -2.93% (inactive) | –
CCN(C(=O)Cn1c(Cl)nc2c1c(=O)n(C)c(=O)n2C)C1CCCCC1 | -1.79% (inactive) | –
CCCCOc1ccc(NC(=O)CSc2cccc3cccnc23)cc1 | -0.82% (inactive) | –
CC(=O)c1sc(Nc2nc3ccc(F)cc3s2)nc1C | -2.59% (inactive) | –
CCCC(=O)NC(c1ccccc1OC)c1ccc2cccnc2c1O (stereo not given) | -3.63% (inactive) | –

Structure (SMILES) | activation | Potency
CC(=O)c1ccc(N2CCN(C(=O)C3CCCN(S(=O)(=O)c4c(C)[nH]c(=O)[nH]c4=O)C3)CC2)cc1 (stereo not given) | -4.9% (inactive) | –
COc1ccc(Cl)cc1C(Nc1cccnc1)c1ccc2cccnc2c1O (stereo not given) | – | 16.4 µM (active)
CCCCc1nnc(NC(=O)c2ccccc2OCc2c(C)noc2C)s1 | -1.03% (inactive) | –
COc1ccc(OC)c(CNC(=O)CCCc2cn(C)c3ccccc23)c1 | -4.25% (inactive) | –
CCOC(=O)C1CCN(Cc2cnc(Oc3ccc(N)cc3)s2)CC1 | -1.52% (inactive) | –
CN1CCN(c2ccc(C(F)(F)F)cc2NC(=O)c2ccco2)CC1 | -3.16% (inactive) | –
CC(=O)Nc1nonc1NC(=O)CSc1nc2ccccc2o1 | -7.81% (inactive) | –
CCOc1ccccc1N=Nc1c(C)[nH]n(C(N)=S)c1=O | -1.78% (inactive) | –
CCCCCOCC1CC(C/C(C)=N/NC(N)=S)C(=O)O1 (stereo not given) | -1.64% (inactive) | –
CC(C)c1nnc(NC(=O)c2cnccn2)s1 | 0.236% (inactive) | –
CCC(NC(C)C)C(O)c1ccc(O)c(O)c1 (stereo not given) | – | 2.06 µM (active)
Cc1c(C(=O)OC2CCC(C)CC2)[nH]c2c1C(=O)CCC2 (stereo not given) | -0.463% (inactive) | –
Cc1ccccc1NC(=O)c1c([N+](=O)[O-])c(C(C)(C)C)nn1C | -1.26% (inactive) | –
COC(=O)c1cc(Br)c(=O)n(CCc2ccc(O)cc2)c1 | -1.68% (inactive) | –
Cc1ccc(C)c(NC(=S)NNc2ccc(F)cc2F)c1 | -5.48% (inactive) | –
COC(=O)C1=C(C)NC(=S)NC1c1ccc(-c2cc(Cl)ccc2Cl)o1 (stereo not given) | -1.05% (inactive) | –
COCCNC(=S)NN=C1CCC(c2ccccc2)CC1 (stereo not given) | -3.79% (inactive) | –
Cc1ccc(S(=O)(=O)N(CC(=O)N/N=C/c2ccco2)c2cc(Cl)cc(Cl)c2)cc1 | 0.42% (inactive) | –
CCN(CC)C(=O)[C@H]1C[C@H](CC(=O)NCc2cccc(C(F)(F)F)c2)C(=O)N2CCc3c([nH]c4cc(-c5ccco5)ccc34)[C@]12C | 0.311% (inactive) | –
CC(NC(=O)NNC(N)=S)(C(F)(F)F)C(F)(F)F | -2.46% (inactive) | –
CCC1CCCCN1CC(=O)Nc1cc(C)nn1-c1nc(C)cc(C)n1 (stereo not given) | -2.24% (inactive) | –
O=C(CN1CCN(Cc2ccccc2)CC1)c1ccc(Br)cc1 | -2.66% (inactive) | –
Cc1ccc(N=C2NC(=O)/C(=C/C=C/c3ccco3)S2)cc1 | -2.91% (inactive) | –
COc1cc(-c2nc(-c3ccccc3)c(-c3cc([N+](=O)[O-])ccc3C)[nH]2)cc(OC)c1OC | -0.686% (inactive) | –
CCOc1ccc2nc(NC(=S)N(C)C)sc2c1 | -1.49% (inactive) | –
CC(=O)/C(=N\Nc1ccc(Cl)cc1Cl)Sc1cccc2cccnc12 | -3.04% (inactive) | –
Cc1cccc(-n2ncc3c(Nc4c(C)n(C)n(-c5ccccc5)c4=O)ncnc32)c1 | -4.29% (inactive) | –
